Bioassay records (PubChem BioAssay)
A selection: hits, their analogues and other compounds. The true share with any hit is near 19%.
DT40 TDP1 CPT – DT40-hTDP1 cell growth loss with CPT. 420,000 tested, 12% active. AID 686979. Potency, µM (series often up to 46.2 µM), for inactives: top-dose activity change, negative = growth inhibition, usual class: inhibitors. chicken DT40 Tdp1-/-;hTDP1 cells + 20 nM CPT, ATP luminescence, 48 h; also: nearly all actives have a fitted effect of over 55% in size
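Chicken DT40 Tdp1-/- cells complemented with human TDP1, 400 cells/well, exposed to compounds plus 20 nM camptothecin for at least 48 h at 37 C; viability read as ATP content by CellTiter-Glo luminescence.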
DT40 TDP1 no CPT – qHTS for Inhibitors of human tyrosyl-DNA phosphodiesterase 1 (TDP1): qHTS in cells in absence of CPT; DT40 Tdp1-/- hTDP1 cells, no CPT, ATP luminescence, 48 h; Potency, µM (titrated, usually from 46.2 µM), without a hit: at the top dose activity change, negative = growth inhibition, usual class: inhibitors; 420,000 tested, 15% active; AID 686978, 2013; also: nearly all actives have a fitted effect of over 55% in size
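Chicken DT40 Tdp1-/- cells stably complemented with human TDP1 were seeded at 400 cells/well with DMSO in place of 20 nM camptothecin. After compound pinning, cells grew at least 48 hr at 37 °C; viability read by CellTiter-Glo luminescence.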
VP16 counter – inhibits Gal4-VP16 luciferase reporter, ROR gamma counter-screen; 310,000 tested, 3.5% active; Potency, µM (top dose mostly 53.6 µM), for the others: at the highest dose activity, negative = inhibition, most hits filed as inhibitors; Drosophila S2 Gal4-VP16 UAS-luciferase, luminescence, 20 h;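 also: Gal4-VP16 expression switched on by copper sulfate through the metallothionein promoter; nearly all actives have a fitted effect of over 50% in size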
RORg inh – inhibitors of mouse ROR gamma transcriptional activity. 310,000 tested, 5.4% active. Drosophila S2 Gal4-RORgamma UAS-luciferase reporter, 20 h. Potency, µM (titrated, usually from 53.6 µM), for the others: top-dose activity change, negative = inhibition, hits mostly inhibitors. P51450. AID 2551; also: nearly all actives have a fitted effect of over 60% in size
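Schneider cells (Drosophila), stable Gal4 DBD–ROR gamma + UAS-luc; 1 hr cmpd preincubation; Cu2+ induction 700 uM final; 20 hr ambient; luminescence.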
TDP1 block – inhibitors of human tyrosyl-DNA phosphodiesterase TDP1; Q9NUW8; recombinant TDP1, AlphaScreen DNA substrate cleavage; Potency, µM (series often up to 130 µM), for inactives: top-dose activity change, negative = inhibition, hits mostly inhibitors; 350,000 tested, 0.28% active; AID 485290; also: nearly all actives have a fitted effect of over 40% in size
Target sequence (Q9NUW8 whole entry, looked up): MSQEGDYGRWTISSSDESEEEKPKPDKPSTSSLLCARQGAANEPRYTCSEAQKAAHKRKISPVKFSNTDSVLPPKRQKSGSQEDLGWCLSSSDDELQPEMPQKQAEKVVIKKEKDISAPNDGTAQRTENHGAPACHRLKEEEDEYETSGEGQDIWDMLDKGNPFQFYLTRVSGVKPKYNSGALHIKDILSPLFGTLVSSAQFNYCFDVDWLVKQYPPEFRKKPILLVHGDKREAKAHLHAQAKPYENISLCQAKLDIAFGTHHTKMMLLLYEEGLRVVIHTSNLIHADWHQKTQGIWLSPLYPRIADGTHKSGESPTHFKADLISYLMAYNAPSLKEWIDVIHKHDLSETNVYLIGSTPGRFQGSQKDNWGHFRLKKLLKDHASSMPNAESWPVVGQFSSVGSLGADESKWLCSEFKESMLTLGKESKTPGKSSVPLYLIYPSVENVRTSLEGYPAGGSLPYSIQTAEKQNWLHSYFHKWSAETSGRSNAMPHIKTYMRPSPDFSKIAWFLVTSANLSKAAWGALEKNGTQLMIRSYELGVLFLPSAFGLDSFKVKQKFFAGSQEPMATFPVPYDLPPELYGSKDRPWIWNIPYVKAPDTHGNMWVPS
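Steps: enzyme plus compound, 15 min RT; add biotin/phosphotyrosine-FITC oligonucleotide (15 nM final), react 5 min; add donor/acceptor beads (10 ug/ml final), 10 min; read AlphaScreen. Tdp1 at 1 nM final.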
An asterisk follows results filed as active; ? = inconclusive; / = not tested or not shown; [ ] = remark or other dose. Calls follow the shape of the dose curve; as a rule, active = well fitted curve in the direction sought with a large enough effect; inconclusive = small, poorly fitted or top-dose-only effect, or another doubt; inactive = no such curve, though single readings can be large; an effect the other way counts as inactive or inconclusive. % is scaled to controls: 0 for no effect and ±100 for the full control effect; potency is read from the fitted curve at half-maximal effect.

SMILES	DT40 TDP1 CPT	DT40 TDP1 no CPT	VP16 counter	RORg inh	TDP1 block
Cc1noc(NS(=O)(=O)c2ccc(NC(=O)c3ccc(N4C(=O)c5ccccc5C4=O)cc3)cc2)c1C	3%	-14%	-6%	-2%	50µM*
CC(C)c1ccc(/C=N/n2c(COc3ccccc3)n[nH]c2=S)cc1	?	?	10µM*	?	/
COC(=O)c1cc(C(=O)Nc2nnc(C3CC3)s2)cc([N+](=O)[O-])c1	?	-28%	-17%	-14%	2%
Cc1cc(=O)oc2c3c(cc(OCC(=O)NCCCn4ccnc4)c12)OC(C)(C)CC3	?	?	-3%	-13%	/
COc1ccc(OC)c(/C=N/NC(=O)CN2CCSCC2)c1	-28%	-21%	-5%	-8%	0%
O=C(O)c1ccc(Nc2ccc(F)c(F)c2)c([N+](=O)[O-])c1	2%	9%	-4%	20%	/
COc1cc(NC(=O)NC(C)(C(F)(F)F)C(F)(F)F)cc(OC)c1OC	-12%	?	6%	21%	5%
Cc1ccc2nc(SCC(=O)Nc3ccc4c(c3)CCC4)[nH]c2c1	18µM*	?	11µM*	?	-2%
CCC(C(=O)NCc1ccccc1)n1c(C2CCN(C(C)=O)CC2)nc2ccccc21 (stereo not given)	-10%	-27%	/	/	/
COc1ccccc1C(=O)Nc1ccc2nc(N3CCC(C)CC3)cc(C)c2c1	?	16µM*	/	/	3%
O=C(Nc1cccc(NC(=O)c2nccc3ccccc23)c1)c1ccco1	?	10µM*	-11%	7%	6%
Cc1ccc(NCc2cccn2-c2nnc(N3CCC(C(=O)NCCC(C)C)CC3)s2)cc1	?	21µM*	/	/	5%
CCOC(=O)c1sc(NC(=O)c2ccc(S(=O)(=O)N(CC)CC)cc2)nc1C	-7%	-25%	-27%	?	5%
O=C(CS(=O)CC(=O)Nc1ccccc1-c1ccccc1)Nc1ccc(F)cc1 (stereo not given)	-12%	-26%	18%	46%	11%
CCOc1cc(C(=O)OCC(=O)NCc2ccco2)cc(OCC)c1OCC	-28%	?	0%	32%	-6%
Cc1cc(NC(=O)c2cc(-c3ccncc3)nc3ccccc23)ccc1Br	23µM*	?	/	/	3%
O=C(NCCO)c1ccc(-c2nnc(N3CCOCC3)c3ccccc23)cc1	-2%	-5%	-1%	2%	-2%
CSc1ccc(NC(=O)N2CC=C(n3c(=O)[nH]c4ccccc43)CC2)cc1	8.2µM*	8.2µM*	4%	27%	5%
CCSc1n[nH]c2nc3c(c(=O)n12)C1(CCCC1)Cc1ccccc1-3	?	?	-3%	14µM*	4%
CCOc1ccc(-c2noc(CCCC(=O)NC3CCCC3)n2)cc1OC	-13%	-27%	-13%	-24%	2%[0.0935 µM]
COC(=O)c1ccc(NC(=O)COc2cccc3c2OC(C)(C)C3)cc1	-23%	?	/	/	/
Cc1cc2nc3c(=O)n(C4CCCCC4)c(=O)[nH]c3nc2cc1N	18%	-10%	-13%	7%	-3%
COc1ccc(-c2nc3c(c4c2C[C@H](c2ccccc2)OC4)CN(C(=O)N[C@@H](C)c2ccccc2)CC3)c(C)c1	/	/	/	/	13%[12.3 µM]
CCOC(=O)c1ccc(NC(=O)c2c(C)[nH]c(C(=O)OCC)c2C)cc1	-9%	-14%	-10%	27%	2%
CCN1CCN(c2sc(S(=O)(=O)CC)nc2S(=O)(=O)c2ccc(C)cc2)CC1	-4%	-7%	/	/	/
CN1CCC(=C(c2ccccc2)c2ccc(Br)cc2)CC1	?	16µM*	/	/	/
O=C(N/N=C/c1ccc[nH]1)c1ccncc1	-7%	-11%	?	20µM*	6%
